Screening results deposited in PubChem BioAssay by National Center for Advancing Translational Sciences (NCATS).
An excerpt weighted towards active compounds, which were near 7.1% of everything screened.
ATXN2 expr inh: ATXN2 expression inhibition; HEK-293 ATXN2-luciferase reporter, luminescence, 24 h; Potency, µM (series often up to 57 µM), without a hit: at the highest dose activity change, negative = inhibition, actives largely listed as inhibitors; 0.72% of 360,000 active; AID 1745845; also: potency is read from the fitted curve at half-maximal effect; % is scaled to controls: 0 for no effect and ±100 for the full control effect; nearly all actives have a fitted effect of over 55% in size
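qHTS (up to 57 uM final) was run with 24 h compound exposure of reporter cells at 37 °C. Each well was multiplexed: SteadyGlo luminescence measured ATXN2-luciferase expression after a fluorogenic Gly-Phe-AFC viability readout (25 uM final).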
PINK1 expr mod: PINK1 expression modulation; AID 624263; 0.2% of 410,000 active; Potency, µM (doses to about 76.6 µM), for inactives: top-dose activation (PINK1 increase), most hits filed as activators; PINK1 immunofluorescence, high-content cytometry, 24 h; active = well fitted activation curve with a large enough effect; inconclusive = small, poorly fitted or top-dose-only effect; cell line not stated here; also: potency is read from the fitted curve at half-maximal effect; % of control where 0% means no effect; nearly all actives have a fitted effect of over 65% in size
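Stable cell line treated 24 h with compounds at 5 concentrations (CCCP controls), then fixed and immunostained for PINK1 plus nuclear and cell stains; PINK1 immunofluorescence quantified by laser-scanning microplate cytometry.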
MCF10A rereplic: DNA re-replication induction in MCF 10a cells | 2.9% of 350,000 active | Potency, µM (doses to about 46.1 µM), for inactives: at the top dose activity, positive = re-replication, hits mostly activators | MCF 10A DNA re-replication, Hoechst nuclear intensity, 48 h | AID 624296; also: potency is read from the fitted curve at half-maximal effect; % of control where 0% means no effect; nearly all actives have a fitted effect of over 50% in size
IL-1B inflam inh: inhibitors of inflammasome signaling (IL-1 beta secretion). THP-1 LPS/ATP IL-1B secretion, AlphaLISA, 16 h; hits give low values. activity change, % at 57.5 µM. 4.7% of 360,000 active; in the data active = activity change below about -50%; inconclusive = mostly about -30% to -49%; also: % is scaled to controls: 0 for no effect and ±100 for the full control effect
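Secreted IL-1B measured by AlphaLISA bead assay after 16 h compound exposure of THP-1 cells; compounds (final up to 57.5 uM) added 1 h before LPS (250 ng/mL) and ATP (1.25 mM) stimulation; lower signal means less secretion.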
S2 tox: cell viability loss in ATXN counter-screen; S2 cells (HEK-293 line with an ATXN2-luciferase reporter) viability, CellTiter-Fluor protease fluorescence, 24 h; 0.49% of 400,000 active; Potency, µM (highest dose often 56.7 µM), actives largely listed as cytotoxic; also: potency is read from the fitted curve at half-maximal effect; nearly all actives have a fitted effect of over 40% in size
SW480 rerep: inducers of DNA re-replication in SW480 colon cancer cells; SW480 DNA re-replication, Hoechst DNA content imaging, 48 h; AID 624297; 1.8% of 340,000 active; Potency, µM (top dose mostly 46.1 µM), for inactives: at the highest dose re-replication activation, actives largely listed as activators; also: potency is read from the fitted curve at half-maximal effect; % of control where 0% means no effect; nearly all actives have a fitted effect of over 55% in size
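Image-based read-out: total Hoechst fluorescence of nuclei (405 nm excitation, 500-530 nm emission), with hits raising the fraction of high-intensity nuclei. SW480 colon cells incubated 48 hr with compounds at 37 C.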
* = called active by the depositor; i = inactive; u = inconclusive; x = not tested or not shown; [ ] = another dose, or the depositor's remark. Unless noted, calls follow the shape of the dose curve; as a rule, active = well fitted curve in the direction sought with a large enough effect; inconclusive = small, poorly fitted or top-dose-only effect, or another doubt; inactive = no such curve, though single readings can be large; an effect the other way counts as inactive or inconclusive.

SMILES	ATXN2 expr inh	PINK1 expr mod	MCF10A rereplic	IL-1B inflam inh	S2 tox	SW480 rerep
COc1cc(/C=C2\SC(N)=NC2=O)ccc1O	u	-1%	u	-83*	u	26%
COCCNc1nc(Nc2ccc(C)cc2C)c2sc(-c3ccccc3)cc2n1	-19%	9%	x	-25	u	x
Cc1ccc(CN2CCOc3ccc(CN4CCN(CCO)CC4)cc3C2)s1	x	0%	x	x	i	x
Cc1ccccc1-n1c(C)cc(/C=C2/C(=N)N3C(c4ccccc4)=CSC3=NC2=O)c1C	5%	2%	u	-6	u	14µM*
Oc1ccc(N=Nc2ccccc2C(F)(F)F)c2cccnc12	x	9%	-2%	16	i	u
O=C(NC1CCCCC1)C(c1cccnc1)N(C(=O)CCl)c1ccccc1Cl (centres undefined)	-29%	-4%	6%	-89*	i	u
COc1cc(O)c2c(c1)C1OC1C[C@H](O)[C@H](O)C(=O)C=CC[C@H](C)OC2=O (some centres undefined)	6.9µM*	x	x	x	x	x
Cc1c(C(=O)NCCSCc2ccccc2)cccc1[N+](=O)[O-]	-11%[11.3 µM]	-1%	11%	-57*	i	4%
Cc1c(C(=O)NC(C)CCc2ccccc2)cccc1[N+](=O)[O-] (centres undefined)	-2%	-1%	11%	-9	i	3%
COc1cc(Br)cc(CNc2ccc(F)c([N+](=O)[O-])c2)c1O	-35%	5%	6%	-95*	i	-2%
CCCCCCCC/C=C\CCCCCCCC(=O)NCc1ccc(O)c(OC)c1	-26%	x	24µM*	x	i	-4%
Cc1ccc(-c2cc(=O)c3ccccc3[nH]2)cc1	21%	5%	13µM*	0	i	u
COc1ccc(CCNc2nc(-c3ccccn3)cs2)cc1OC	x	7%	8%	8	u	20%
CCOC(=O)C1CCN(C(=O)C2CCN(c3nnc(C)c4c(C)n(-c5ccccc5)nc34)CC2)CC1	x	0%	x	x	x	x
Cc1ccc(NC2=C(NC(=O)c3ccccc3)C(=O)c3ccccc3C2=O)cc1Cl	-8%	11%	27%	u	u	u
C#CCOCCOCCOCCNc1nc(N2CCN(C(=O)CCCCCCCCCCNC(=O)[C@H](CCCCN)n3cc(CCCC(=O)O)nn3)CC2)nc(N2CCN(C(=O)CCCCCCCCCCNC(=O)[C@H](CCCCN)n3cc(CCCC(=O)O)nn3)CC2)n1	-30%	2%	2%	-3	i	0%
CCC(C)c1ccc(NC(=S)NC2CCN(Cc3ccccc3)CC2)cc1 (centres undefined)	u	-2%	u	-94*	u	u
Cc1ccc(NS(=O)(=O)c2ccc(NC(=O)c3ccccc3C(=O)O)cc2)c(C)c1	-9%	2%	2%	-67*	i	-11%
CNC(C)C#Cc1ccc2oc3cccc(OC)c3c(=O)c2c1 (centres undefined)	-17%	3%	1%	0	i	3%
CN(C)CCC(=O)N1C/C(=C/c2ccccc2)C(=O)/C(=C\c2ccccc2)C1	2.1µM*	-6%	31%	-100*	4.2µM*	u
OC[C@H](O)[C@H](O)[C@@H](O)[C@@H](O)[C@@H]1SC(c2ccccc2)=NN1c1ccccc1	-25%	u	u	-62*	u	u
CN(C)c1ccc(/C=C2\Oc3ccc(C#Cc4cccc(N)c4)cc3C2=O)cc1	32%	6%	4.6µM*	-18	x	5.2µM*
COc1cccc(C(=O)CN2C3=NCCCN3c3ccccc32)c1	u	0%	-2%	-4	i	-2%
CCc1cccc2sc(N3CCN(C(=O)c4ccc([N+](=O)[O-])o4)CC3)nc12	u	-4%	3.7µM*	-103*	x	u
CCN(CC)CCOC(=O)c1ccc(NC(=O)c2cc3cccc(OC)c3oc2=O)cc1	66%	1%	x	x	i	x
Cc1ccc(-c2nc(C)c(CCNC(=O)C(=O)Nc3ccc4c(c3)OCCO4)s2)cc1	6%	2%	x	x	i	x
